High-throughput results from PubChem BioAssay.
CR mimetic SO: yeast age-related superoxide inhibition as caloric restriction mimetic; S. cerevisiae aged cells, superoxide DHE fluorescence; active compounds read low; superoxide response (% of plate mean), % at 10 µM; 330,000 compounds, 0.18% hits; AID 2690;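 active = superoxide response under a set limit, about three screen SD below normal, cut at about 65% in these data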;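 also: yeast aged for seven days with compound at 30 °C before DHE staining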
dFosB activator: activators of mouse delta FosB homodimer; P13346; purified delta FosB, TAMRA-CDK5 oligo fluorescence polarization; percent of positive-control signal above neutral wells; activation, % at 25 µM; 340,000 compounds, 0.99% hits;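 active = mean activation above about 17%, with every replicate also reaching it, limit read from the data, passing the limit was not always enough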
Target sequence (P13346 whole entry, looked up): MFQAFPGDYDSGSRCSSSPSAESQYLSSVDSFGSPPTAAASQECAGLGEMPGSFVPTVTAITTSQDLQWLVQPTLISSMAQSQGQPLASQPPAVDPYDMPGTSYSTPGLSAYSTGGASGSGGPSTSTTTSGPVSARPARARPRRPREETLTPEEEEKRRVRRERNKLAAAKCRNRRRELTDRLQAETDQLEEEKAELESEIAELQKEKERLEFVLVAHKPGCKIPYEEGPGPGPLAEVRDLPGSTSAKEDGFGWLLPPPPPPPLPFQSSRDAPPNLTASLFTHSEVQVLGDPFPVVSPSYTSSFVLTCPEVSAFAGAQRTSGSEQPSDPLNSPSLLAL
NALP1 yeast inh: blocks the NALP1 inflammasome reconstituted in yeast; 280,000 compounds, 0.61% hits; S. cerevisiae NALP1/ASC/caspase-1 growth, X-gal OD620, 72 h; inhibition, % at 10 µM; in the data active = inhibition mostly above about 24%, no sharp cut-off; inactive = mostly below about 32%
UBC13 inh: blocks human UBC13 polyubiquitin chain formation; P61088; TR-FRET; inhibition, % at 20 µM; 330,000 compounds, 0.47% hits; in the data active = inhibition above about 45%, passing the limit was not always enough
Target sequence (P61088 whole entry, looked up): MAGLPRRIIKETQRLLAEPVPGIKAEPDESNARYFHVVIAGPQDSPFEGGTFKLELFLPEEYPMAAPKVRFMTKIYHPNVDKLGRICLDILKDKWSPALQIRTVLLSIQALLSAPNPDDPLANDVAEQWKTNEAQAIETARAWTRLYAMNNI
GRIN3A LBD mod: NR3A (human) ligand-binding domain modulation | Tm shift relative to glycine control, % at 25 µM | NR3A LBD differential scanning fluorimetry, Tm shift; 0% = protein alone, 100% = glycine-bound protein | 340,000 compounds, 2.5% hits;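 active = melting temperature shift of at least 10% of the positive control shift, at one fixed dose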
Hits are given with their value; . = inactive; / = not tested or not shown. In the library only some 4.3% were active in any assay of this set; here they are far more common.

SMILES	CR mimetic SO	dFosB activator	NALP1 yeast inh	UBC13 inh	GRIN3A LBD mod
COC(=O)[C@]1(Cc2ccccc2)N[C@H](CN(C)S(=O)(=O)c2ccc(C(C)(C)C)cc2)[C@@H]2C(=O)N(C)C(=O)[C@@H]21	.	.	/	.	15
Cc1nc(-c2ccccn2)sc1C(=O)Nc1ccc(Cl)c(Cl)c1	.	.	.	.	26
COc1cc(O)c(CC=C(C)C)c(O)c1C(=O)CCc1ccc(O)cc1	.	.	.	.	19
Cc1ccc(OCc2nnc(SCC(=O)N3CCOCC3)n2C)cc1	.	.	.	.	15.7
Cc1ccc(-c2csc3nc4c5ccccc5c(NCCCN5CCOCC5)nn4c(=O)c23)cc1	.	/	.	56	/
CC(/C=C/c1cccc([N+](=O)[O-])c1)=N/NC(=O)c1cccnc1	.	.	.	.	.
COc1ccc(CN(C(=S)Nc2ccccc2)C2CC(=O)N(c3ccc(F)cc3)C2=O)cc1 (stereo unspecified)	.	.	.	.	32
CCC(C(=O)NC1CCCC1)N(C(=O)Cn1nnc(-c2ccc(C)o2)n1)c1cccc(OC)c1 (stereo unspecified)	.	.	.	.	.
CN(c1ccccc1)P(=O)(N(C)c1ccccc1)N(C)c1ccccc1	.	.	.	.	.
CCCN1CCN(C(=O)c2cc3c(s2)-c2ccccc2OC3)CC1	.	.	.	61.4	.
CCOC(=O)/C(=C/c1ccc(OC(=O)c2ccncc2)cc1)C(C)=O	.	.	.	.	.
O=C(Nc1cc(Cl)ccc1-n1cncn1)c1ccc([N+](=O)[O-])s1	.	.	45.2	.	.
CC(OC(=O)CCN1C(=O)C2CC=CCC2C1=O)C(=O)Nc1ccc(F)cc1 (stereo unspecified)	/	.	/	/	.
CC(CCc1ccccc1)NC(=O)COC(=O)c1cc(NS(=O)(=O)c2ccc(Cl)c([N+](=O)[O-])c2)ccc1O (stereo unspecified)	.	.	.	.	22
CCOC(=O)c1cc2sc(C)cc2n1CC(=O)N1CCOCC1	.	.	36	.	.
COc1ccccc1-c1noc(CSc2nc(N)cc(=O)[nH]2)n1	.	.	33	.	.
O=C(/C=C/c1cccc(C(F)(F)F)c1)OCC(=O)N1CCN(c2ccccc2)CC1	.	.	/	.	.
COc1cccc2nc3c(C(=O)NCCN(C)C)cccc3cc12	/	.	/	/	.
CCOc1ccc2nc(NC(=O)CSc3ccccc3)sc2c1	.	.	.	.	30
CC[C@]12c3[nH]c4ccccc4c3CCN1C(=O)C(CC(=O)NCCC1=CCCCC1)C[C@@H]2C(=O)N1CCN(C(=O)C2CC2)CC1 (stereo partly specified)	.	.	/	.	.
OC(COc1cccc2ccccc12)CN1CCN(c2ccccc2Cl)CC1 (stereo unspecified)	.	.	.	/	.
OC(CN1CCN(Cc2ccccc2)CC1)Cn1c2ccccc2c2ccccc21 (stereo unspecified)	.	.	50	.	.
COC(=O)c1ccc(C2C(C(=O)c3ccco3)=C(O)C(=O)N2CC2CCCO2)cc1 (stereo unspecified)	.	.	.	.	.
Cc1ccc(NC(=O)CSc2ccccc2NC(=O)c2cccc(Cl)c2)cc1Cl	.	.	.	.	.
CCc1ccc(C2c3[nH]c4ccccc4c3CCN2C(=O)c2cc(C)nn2C)cc1 (stereo unspecified)	.	.	.	.	.
SMILES	CR mimetic SO	dFosB activator	NALP1 yeast inh	UBC13 inh	GRIN3A LBD mod
COc1ccc(Cl)cc1C(=O)O/N=C(\N)c1ccncc1	.	.	.	.	11.0
COc1ccc2nc(NC(=O)CSc3nc4ccccc4o3)sc2c1	.	.	.	.	15
O=[N+]([O-])c1ccc(N/N=C/c2ccc(O)c(O)c2O)c(S(=O)(=O)N2CCOCC2)c1	/	.	.	.	22.8
COc1ccc(CNC(=O)c2cc(-c3cc(C)cc(C)c3O)n[nH]2)cc1	.	.	.	.	.
O=C(N/N=C/C=C\c1cccc([N+](=O)[O-])c1)c1cccnc1	.	.	/	.	12
O=C(/C=C/c1cccs1)Nc1nc(-c2ccccc2)cs1	.	.	/	.	17.3
COC(=O)c1cc(NS(=O)(=O)c2ccc(N3CCC(C)CC3)c([N+](=O)[O-])c2)cc(C(=O)OC)c1	.	.	.	.	18
O=C(Nc1ccc(S(=O)(=O)N2CCOCC2)cc1)c1ccc(Cl)s1	.	.	.	.	35
CN(C)c1ccc(C(=O)NCc2ccc3c(c2)CCO3)cc1	.	/	.	.	10.3
CCCC(=O)NC(NC(=S)Nc1ccc(N=Nc2ccccc2)cc1)C(Cl)(Cl)Cl (stereo unspecified)	.	.	.	.	21.6
Cc1[nH]n(-c2ccccc2)c(=O)c1C(c1cccc([N+](=O)[O-])c1O)c1c(C)[nH]n(-c2ccccc2)c1=O	.	.	.	.	18.7
O=C(Nc1cccnc1)Nc1ccc(Cl)cc1Cl	.	.	.	.	.
O=C(CN1CCN(c2ccc(O)cc2)CC1)Nc1ccc(S(=O)(=O)N2CCCC2)cc1	.	.	/	.	.
CCCCNC(=S)N(C)/N=C/c1c(C)[nH]c2ccccc12	.	.	.	.	12
O=C(Nc1ccncc1)Nc1cccc(F)c1	.	.	.	.	14
CSc1ccc(/C=N/NC(=O)c2cccs2)cc1	.	.	.	.	13
O=C(CCCC(=O)N(c1ccc(F)cc1)C(C(=O)NC1CCCC1)c1ccc(O)cc1)Nc1ccccn1 (stereo unspecified)	.	.	.	.	.
O=C(COc1ncnc2ccc(Br)cc12)NC1CCCC1	.	.	/	.	.
O=C(CNC(=O)OCc1ccccc1)Oc1ccc2ccc(=O)oc2c1	.	.	.	.	.
N/C(=N\OC(=O)c1ccccc1Br)c1ccc([N+](=O)[O-])cc1	.	.	.	.	11
CC(=O)c1cccc(NC(=O)C2CC(=O)N(C3CCCC3)C2)c1 (stereo unspecified)	.	.	/	.	.
Cc1ccc(S(=O)(=O)Nc2cccc(C(=O)NCc3ccc(S(N)(=O)=O)cc3)c2)cc1	.	.	.	.	.
Cc1cc(C)nc(NS(=O)(=O)c2ccc(NC(=O)Nc3ccccc3F)cc2)n1	.	/	.	.	11.3
Cc1cc(C)c(S(=O)(=O)NCc2ccncc2)c(C)c1	.	.	38.9	.	.
COc1ccc(CNC(=O)COc2ccc(S(=O)(=O)NC(C)C)cc2)cc1	.	.	.	.	.
SMILES	CR mimetic SO	dFosB activator	NALP1 yeast inh	UBC13 inh	GRIN3A LBD mod
O=C(O)c1ccc(CN(c2ccccn2)S(=O)(=O)c2ccccc2)cc1	.	.	.	.	.
O=C(Cn1ccc(C(F)(F)F)n1)NNC(=O)c1ccco1	.	.	/	.	293
CC12CCC(=O)N1C(C(=O)Nc1ccccc1F)CS2 (stereo unspecified)	.	.	/	.	.
O=C(Nc1cccc(Cl)c1)Nc1cccc(C(=O)O)c1	.	.	/	.	.
COc1cc(/C=C/c2nc3ccc([N+](=O)[O-])cc3s2)ccc1OCC(=O)O	.	/	.	.	/
O=C1/C(=C/c2ccco2)CCc2ccccc21	.	.	.	.	14
CC(=O)c1cccc(NC(=O)Cn2cnc(S(=O)(=O)N3CCOCC3)c2)c1	.	.	.	.	.
CC(=O)Nc1ccc(NC(=O)/C=C/c2ccc3c(c2)OCO3)cc1	.	.	.	.	.
O=C(NCc1cccc(Br)c1)C1CC(c2ccccc2[N+](=O)[O-])=NO1 (stereo unspecified)	.	.	/	.	.
CN(C)CCNC(=O)c1cccc2[nH]c(-c3ccncc3)nc12	/	38	/	/	.
COc1ccc(CN(C)C(=O)c2ccc3c(=O)n4c(nc3c2)CCC4)c(OC)c1	.	.	/	.	.
